Where “and” joins values, the source holds several entries; their conditions need not be identical. Equal values may be shown once.
These compounds were tested on human monocyte-derived macrophages (polarized) (assay: cell shape (eccentricity) Z-score vs DMSO control; higher = more elongated, M2-like morphology). Details: 5 µM; 24 h; macrophage state: M1-polarized (IFNg + TNFa), cytokines present during treatment.
Method: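 Primary-screen hits were rescreened on polarized hMDMs with the differentiating cytokines (IL-4 + IL-13 or IFNg + TNFa) kept in the medium during treatment with compound at 5 uM for 24 h. The eccentricity Z-score vs DMSO wells is averaged over experiments.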

SMILES | cell shape (Z-score)
C#C[C@]1(O)CC[C@H]2[C@@H]3CCC4=Cc5oncc5C[C@]4(C)[C@H]3CC[C@@]21C | -4.38
O=C(CCc1ccc(O)cc1)c1c(O)cc(O)cc1O | -3.42
CC(N)C(=O)OC(C)(C)Cc1ccc(Cl)cc1 (stereo not given) | -2.3
O=C(c1ccc(/C=C/c2n[nH]c3ccccc23)cc1)N1CCNCC1 | 28.4
CC1(C)CC[C@]2(C(=O)O)CC[C@]3(C)C(=CCC4[C@@]5(C)CC[C@@H](O)C(C)(C)C5CC[C@]43C)C2C1 (stereo not given in full) | -1.9
O=c1cc(-c2cccc3c2Sc2ccccc2S3)oc(N2CCOCC2)c1 | -7.49
COc1cc(Nc2ncc(F)c(Nc3ccc4c(n3)NC(=O)C(C)(C)O4)n2)cc(OC)c1OC | -14.9
CCN(CC)C(=S)SSC(=S)N(CC)CC | -3.98
C/C=C/c1ccc2c(c1)O[C@@H](CN(C)C(=O)c1ccccc1)[C@@H](C)CN([C@@H](C)CO)S2(=O)=O | -5.32
CC(C)n1cnc2c(NCc3ccccc3)nc(NCCO)nc21 | 0.237
CC1=C(/C=C/C(C)=C/C=C/C(C)=C/CO)C(C)(C)CCC1 | 7.5
Cc1onc(-c2ccccc2)c1-c1ccc(S(N)(=O)=O)cc1 | 7.67
NC(=O)Nc1sc(-c2ccc(F)cc2)cc1C(N)=O | 7.48
CCc1cnn2c(NCc3ccc[n+]([O-])c3)cc(N3CCCC[C@H]3CCO)nc12 | 8
Cc1cc(N2CCOCC2)cc2[nH]c(-c3c(NC[C@@H](O)c4cccc(Cl)c4)cc[nH]c3=O)nc12 | 2.38
C#Cc1cccc(Nc2ncnc3cc(OCCOC)c(OCCOC)cc23)c1 | 11.8
COc1cc2c(Oc3ccc4[nH]c(C)cc4c3F)ncnc2cc1OCCCN1CCCC1 | 12.3
CC[C@H](Nc1ncnc2[nH]cnc12)c1nc2cccc(F)c2c(=O)n1-c1ccccc1 | -16.8

Same assay, conditions: 5 µM; 24 h; macrophage state: M2-polarized (IL-4 + IL-13), cytokines present during treatment

SMILES | cell shape (Z-score)
CN1[C@@H](CC(=O)c2ccccc2)CCC[C@H]1C[C@H](O)c1ccccc1 | 4.11
CC(=O)OCCNC(=O)c1cccnc1 | 2.01
O=C(O)CC[C@H]1CC[C@@](c2cc(F)ccc2F)(S(=O)(=O)c2ccc(Cl)cc2)CC1 | 4.15
COc1ccc(/C=C/C(=O)c2ccc(O)cc2O)cc1 | -3.18
CCCCC[C@H](O)/C=C/[C@H]1[C@H](O)CC(=O)[C@@H]1CCCCCCC(=O)O | -28.2
COc1cc2c(cc1-c1coc3c4c(ccc3c1=O)OC(C)(C)C=C4)OCO2 | -5.25
CC(=O)O[C@H]1C(=O)[C@@]2(C)[C@H]([C@H](OC(=O)c3ccccc3)[C@]3(O)C[C@H](OC(=O)[C@H](O)[C@@H](NC(=O)c4ccccc4)c4ccccc4)C(C)=C1C3(C)C)[C@]1(OC(C)=O)CO[C@@H]1C[C@@H]2O | -14.3 and -18.7
CCCS(=O)(=O)Nc1ccc(F)c(C(=O)c2c[nH]c3ncc(-c4ccc(Cl)cc4)cc23)c1F [Vemurafenib] | -1.16
Cc1ccc(O)c(N=Nc2ccccc2)n1 | -1.32
CC[C@@]1(O)C(=O)OCc2c1cc1n(c2=O)Cc2cc3c([N+](=O)[O-])cccc3nc2-1 | -14.4
C[C@H]1CN([C@@H](C)CO)S(=O)(=O)c2ccc(C#Cc3ccncc3)cc2O[C@@H]1CN(C)C(=O)Nc1ccc2c(c1)OCO2 | 5.87
COc1ccc(/C=C/C(=O)O)cc1OC | 1.19
OC(CN1CCNCC1)Cn1c2ccc(Br)cc2c2cc(Br)ccc21 (stereo not given) | -13.7
C[C@@]12C[C@]3(O)O[C@H](O1)C1(COC(=O)c4ccccc4)[C@H]3C[C@@]12O[C@@H]1O[C@H](COC(=O)c2ccccc2)[C@@H](O)[C@H](O)[C@H]1O | -2.92
COc1cc(O)c2c(=O)c(OC)c(-c3ccc(OC)c(OC)c3)oc2c1 | -8.25
Cc1nc(Nc2n[nH]c3c2CN(C(=O)N[C@H](CN(C)C)c2ccccc2)C3(C)C)c2sccc2n1 | -7.51
O=C(Nc1ccc([N+](=O)[O-])cc1Cl)c1cc(Cl)ccc1O | -8.05

Source: the supplement of paper PMC7858590
